# Assay outcomes deposited in PubChem by The Scripps Research Institute Molecular Screening Center.
# MITF inh = blocks human microphthalmia-associated transcription factor; AID 1259374; AlphaScreen MITF homodimerization, bead proximity signal; 650,000 tested, 0.91% active; inhibition, % at 2.6 µM; in the data active = inhibition above about 50%;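 note: 0% = vehicle wells with protein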
# GPR151 ag = human GPR151 activation; Q8TDV0; PathHunter beta-arrestin GPR151 cells, luminescence; activation, % at 11.2 µM; 650,000 tested, 1% active; AID 1508602; in the data active = activation above about 4.9%;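 note: 0% = median of compound wells and 100% = cells with positive control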
# TEAD-YAP inh = TEAD-YAP interaction inhibition. inhibition, % at 9.12 µM. HEK-TIYL cells, TEAD-Gal4/YAP UAS-luciferase luminescence. 640,000 tested, 1.4% active; in the data active = inhibition above about 32%;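 note: 0% = median of test compound wells and 100% = reference inhibitor wells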
# FBW7 activator = activators of human E3 ligase FBW7; Q969H0; 650,000 tested, 0.13% active; AID 1259310; normalized activity (activation), % at 26.1 µM; AlphaScreen FBW7–phospho-cyclin E peptide binding, activator screen; in the data active = normalized activity above about 1.9%;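 note: purified mutant Fbw7 with reduced substrate affinity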
# Target sequence (Q969H0 whole entry, looked up): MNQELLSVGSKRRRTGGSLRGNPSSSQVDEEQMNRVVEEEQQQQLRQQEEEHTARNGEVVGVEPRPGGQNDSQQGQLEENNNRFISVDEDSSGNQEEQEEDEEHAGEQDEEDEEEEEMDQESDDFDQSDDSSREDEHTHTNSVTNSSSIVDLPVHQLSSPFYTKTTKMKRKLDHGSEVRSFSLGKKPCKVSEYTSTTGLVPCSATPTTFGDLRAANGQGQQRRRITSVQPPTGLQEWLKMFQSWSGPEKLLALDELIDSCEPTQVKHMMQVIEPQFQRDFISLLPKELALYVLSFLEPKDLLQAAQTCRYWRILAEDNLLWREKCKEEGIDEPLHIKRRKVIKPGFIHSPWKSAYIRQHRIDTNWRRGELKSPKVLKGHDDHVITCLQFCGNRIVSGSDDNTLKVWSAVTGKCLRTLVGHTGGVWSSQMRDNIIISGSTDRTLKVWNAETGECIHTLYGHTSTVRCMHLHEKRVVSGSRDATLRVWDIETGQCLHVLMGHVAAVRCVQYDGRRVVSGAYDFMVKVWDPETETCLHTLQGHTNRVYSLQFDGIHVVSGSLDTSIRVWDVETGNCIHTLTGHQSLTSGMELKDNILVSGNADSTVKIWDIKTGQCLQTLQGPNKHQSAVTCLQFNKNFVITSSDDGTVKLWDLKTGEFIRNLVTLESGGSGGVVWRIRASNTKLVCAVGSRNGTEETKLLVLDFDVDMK
# The depositor's hits bear a star. Only some compounds are listed: those with a hit (about 3.4% of all), similar ones and a draw of the others.
SMILES,MITF inh,GPR151 ag,TEAD-YAP inh,FBW7 activator
CCOc1ccc(C(=O)NCCCCCC(=O)O)cc1,12,-1,20,0
CCOc1ccc(-c2cn(-c3ccccc3)c3[n+]2CCS3)cc1,7,3,65*,0
CC1=C(C(=O)NCCc2ccc(S(N)(=O)=O)cc2)C2(CCC(C)CC2)OC1=O (configuration not stated),19,-2,-7,2.0*
COc1cc(CCC(=O)Nc2nnc(C)s2)cc(OC)c1OC,2,1,55*,0
COc1ccc(-n2nnnc2-c2cccc(OC)c2)cc1,10,3,58*,0
CC1CCN(C(=O)CSc2nc3ccccc3n2CC(=O)N2CCCCC2)CC1,8,0,16,0
CCC(=O)N[C@@H]1c2ccccc2C2(CCN(C)CC2)[C@H]1OC,11,0,-5,1
CCN=c1scc(-c2ccccc2F)n1/N=C/c1ccc2c(c1)OCCO2,14,-8,51*,0
CC(C)n1c(NCCN2CCOCC2)nc2c(Nc3ccc(N4CCOCC4)cc3)ncnc21,0,-1,-11,0
CCNc1nc(NCc2cccnc2)c2ncn(C(C)C)c2n1,5,-1,0,0
C(=N\Nc1nn2cnnc2c2ccccc12)/c1cccnc1,3,-2,19,0
COc1ccc(OC)c(NC(=O)CCCn2sc3ccccc3c2=O)c1,9,-4,7,1
COc1cccc(C(=O)N2CCN(c3cccc(C)c3C)CC2)c1,8,0,33*,0
O=C(Nc1ccc(S(=O)(=O)N2CCCCC2c2cccnc2)cc1)c1ccc(S(=O)(=O)N2CCCC2)cc1 (configuration not stated),18,0,26,0
CCC(C(=O)O)N1C(=O)/C(=C/c2ccc(OC)cc2OC)SC1=S (configuration not stated),9,1,-5,0
COCCN1C(=O)/C(=C/c2ccccc2OC)SC1=S,18,0,3,0
COc1cc2nc3c4ccccc4n(C(C)C)c3nc2cc1OC,-49,-2,2,3.7*
COc1cc(CNc2ncc(-c3cccc(C(=O)O)c3)n3ccnc23)cc(OC)c1OC,4,0,-1,0
COc1ccc(NC(=S)N2CCN(Cc3ccc4c(c3)OCO4)CC2)cc1,15,-1,-10,0
Cc1cc(-c2cccc3cnc(Nc4ccc(-n5cnc(C)n5)cc4)nc23)ccn1,6,1,62*,1
C=CCN1C(=O)/C(=C\c2cc(C)n(-c3ccccc3F)c2C)C(C(=O)OC)=C1C,1,-1,36*,0
Cn1c(=O)c2[nH]c(Nc3cccc(C(F)(F)F)c3)nc2n(C)c1=O,16,1,45*,0
CCOc1ccc(CN2CCC(C(=O)NC(C)(C)C)CC2)cc1,19,1,1,0
N#CC1=C(SCC(=O)Nc2ccc(Cl)c(Cl)c2)NC(=O)CC1c1ccccc1 (configuration not stated),-9,-2,66*,0
Cc1cc(Br)c(S(=O)(=O)N2CCC(C)CC2)cc1C,7,1,1,2.1*
SMILES,MITF inh,GPR151 ag,TEAD-YAP inh,FBW7 activator
COc1cc([C@@H]2c3cc4c(cc3C(OC3O[C@@H]5COC(C)O[C@H]5[C@H](O)[C@H]3O)C3COC(=O)[C@@H]32)OCO4)cc(OC)c1O (some centres not stated),8,0,-26,0
CCCCCCNc1nc(NCc2ccco2)nc(OCC)n1,-4,-1,-5,0
CCCCCCCc1ccc(C(=O)NNC(=O)c2ccc(C3CCC(CCCCC)CC3)cc2)cc1 (configuration not stated),9,1,14,0
COc1cc(C(=O)/C=C/Nc2ccc(I)cc2)cc(OC)c1OC,-1,2,36*,0
CCOC(=O)N1CCN(c2c(NCCN3CCCCCC3)c(=O)c2=O)CC1,-2,2,-9,0
CCCOC(=O)c1ccc(NC(=O)c2ccc3c(c2)OCCO3)cc1,-2,-1,41*,0
Cc1ccc2c(c1)CN(CCNC(=O)C1CC13CCCCC3)CC(C)O2 (configuration not stated),13,-2,1,1
Cc1ccc(C(=O)Nc2sc3c(c2C(=O)O)CCCCC3)cc1,-3,-3,83*,0
